Results: the supplement of paper PMC6522484
± gives the standard deviation of the averaged measurements.

Columns and labels:
DLD1 [1] = assay: cell viability (CellTiter-Glo) relative to plate median (fraction of plate median); higher = more viable cells; settings: 5 µM; treatment time 24 h; reporter: 7TFP
Method in brief: (§1)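 Each entry is a luminescence signal normalised to the plate median, averaged over independent replicates. The replicate count was two, and the cells were colorectal cancer lines with stable lentiviral TCF/Wnt firefly luciferase reporters exposed to library compounds at a final 5 µM for 24 h. Firefly luciferase and CellTiterGlo were measured on parallel plates.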

HCT116 = assay: as above; settings: 5 µM; treatment time 24 h; reporter: TCF4/Wnt
Method in brief: as §1

SW480 [2] = assay: as above; settings: 5 µM; treatment time 24 h; reporter: 7TFP
Method in brief: as §1

DLD1 [3] = assay: TCF/Wnt firefly luciferase reporter signal relative to plate median (fraction of plate median); higher = higher Wnt reporter signal; settings: 5 µM; treatment time 24 h; reporter: 7TFP
Method in brief: as §1

SW480 [4] = assay: as above; settings: 5 µM; treatment time 24 h; reporter: 7TFP
Method in brief: as §1

Structure (SMILES) | cell viability (DLD1 [1]) | cell viability (HCT116) | cell viability (SW480 [2]) | TCF/Wnt firefly luciferase reporter signal (DLD1 [3]) | TCF/Wnt firefly luciferase reporter signal (SW480 [4])
CC(C)C[C@H]1C(=O)N2CCC[C@H]2C(=O)N1O [Cyclo(hydroxyleucylprolyl)] | 0.978 ± 0.074 | 0.973 ± 0.081 | 0.988 ± 0.088 | 0.949 ± 0.0042 | 1.05 ± 0.071
CN(C)CC/C=C1/c2ccccc2Sc2ccc(Cl)cc21 | 0.835 ± 0.21 | 0.98 ± 0.019 | 0.934 ± 0.016 | 1.07 ± 0.042 | 0.967 ± 0.061
NCCS(=O)(=O)O | 1.04 ± 0.021 | 1.01 ± 0.061 | 0.978 ± 0.02 | 0.9735 ± 0.00071 | 1 ± 0.037
C=CCc1ccc(O)c(OC)c1 | 0.978 ± 0.013 | 1.07 ± 0.16 | 0.943 ± 0.063 | 1.06 ± 0.12 | 1.09 ± 0.078
CC(=O)O[C@H]1CC[C@]2(C)C3=C(CC[C@H]2C1(C)C)[C@]1(C)CC[C@H]([C@H](C)CCC=C(C)C)[C@@]1(C)CC3 | 0.966 ± 0.036 | 0.957 ± 0.055 | 0.953 ± 0.034 | 0.9 ± 0.098 | 0.958 ± 0.1
C1CCN2C[C@@H]3C[C@@H](CN4CCCC[C@@H]34)[C@H]2C1 | 1.08 ± 0.12 | 1.04 ± 0.021 | 1.05 ± 0.021 | 1.16 | 0.948 ± 0.053
C=C1C(=O)O[C@@H]2C[C@@]3(C)CCC[C@H](C)C3=C[C@H]12 | 1.01 ± 0.02 | 0.875 ± 0.027 | 0.96 ± 0.0057 | 0.985 ± 0.0057 | 1.03 ± 0.067
CC1(C)S[C@@H]2[C@H](NC(=O)[C@H](NC(=O)N3CCNC3=O)c3ccccc3)C(=O)N2[C@H]1C(=O)O | 1.07 ± 0.014 | 0.988 ± 0.0042 | 0.956 ± 0.046 | 0.903 ± 0.0099 | 0.919 ± 0.053
CCCCC1=NC2(CCCC2)C(=O)N1Cc1ccc(-c2ccccc2-c2nnn[nH]2)cc1 | 0.897 ± 0.099 | 0.939 ± 0.016 | 1 ± 0.083 | 1.01 ± 0.048 | 0.811 ± 0.22
COc1c(O)cc2oc3cc(O)c(CC=C(C)C)c(O)c3c(=O)c2c1CC=C(C)C [alpha-MANGOSTIN] | 1.055 ± 0.0071 | 1.15 ± 0.021 | 1.01 ± 0.015 | 1.04 ± 0.24 | 0.941 ± 0.076
COc1cc(CO)cc2c1C(=O)c1c(O)cc(O)cc1C2=O [Carviolin] | 0.883 ± 0.19 | 0.93 ± 0.018 | 0.99 ± 0.0014 | 0.811 ± 0.1 | 0.963 ± 0.044
O=C1CC[C@]23/C=C/C(=O)NCCCCNCCCNC(=O)/C=C/c4ccc(c2c4)O[C@@H]3C1 | 1.03 ± 0.014 | 1.06 ± 0.057 | 1.01 ± 0.024 | 1.01 ± 0.056 | 1.04 ± 0.042
NCCS | 1.02 ± 0.014 | 1.07 ± 0.12 | 1.035 ± 0.0071 | 1.21 ± 0.021 | 1.16 ± 0.092
Nc1ccc(S(=O)(=O)Nc2nccs2)cc1 | 1.01 ± 0.031 | 0.911 ± 0.028 | 1.065 ± 0.0071 | 0.999 ± 0.072 | 1.055 ± 0.0071
OC[C@H]1O[C@H]([S-])[C@H](O)[C@@H](O)[C@@H]1O.[Au+] | 0.945 ± 0.21 | 0.921 ± 0.019 | 1.11 ± 0.021 | 0.891 ± 0.12 | 0.265 ± 0.088
NC[C@@H]1O[C@H](O[C@H]2[C@@H](O)[C@H](O[C@@H]3[C@@H](O)[C@H](N)C[C@H](N)[C@H]3O[C@H]3O[C@H](CO)[C@@H](O)[C@H](O)[C@H]3N)O[C@@H]2CO)[C@H](N)[C@@H](O)[C@@H]1O | 1.1 ± 0.035 | 0.975 ± 0.064 | 1.065 ± 0.0071 | 0.901 ± 0.043 | 0.995 ± 0.11
C[C@@H]1CC[C@@]2(OC1)O[C@H]1C[C@H]3[C@@H]4CC=C5C[C@@H](O)CC[C@]5(C)[C@H]4CC[C@]3(C)[C@H]1[C@@H]2C | 1.01 ± 0.14 | 0.973 ± 0.025 | 0.93 ± 0.046 | 0.89 ± 0.063 | 0.998 ± 0.06
c1ccc2c(CC3=NCCN3)cccc2c1 | 1.11 ± 0.035 | 1.09 ± 0.028 | 1.09 ± 0.035 | 1.07 ± 0.12 | 0.984 ± 0.11
CC(=O)Oc1cc(OC(C)=O)c2c(c1)O[C@H](c1ccc(OC(C)=O)c(OC(C)=O)c1)[C@H](OC(C)=O)C2 | 1 ± 0.055 | 0.972 ± 0.15 | 1.01 ± 0.016 | 0.921 ± 0.044 | 1 ± 0.015
CC(=O)OC1CCC23CC1(C)CCC2C(C)(C)CC3OC(C)=O (stereo not given) | 0.999 ± 0.044 | 1.09 ± 0.021 | 1.02 ± 0.042 | 1.03 ± 0.014 | 0.93 ± 0.04
CC1(C)[C@@H](O)CC[C@]2(C)[C@H]3C(=O)C=C4[C@@H]5C[C@@](C)(C(=O)O)CC[C@]5(C)CC[C@@]4(C)[C@]3(C)CC[C@@H]12 | 1.01 ± 0.059 | 1.03 ± 0.098 | 1.05 ± 0.057 | 1.04 ± 0.22 | 1.12 ± 0.13
CC(=O)[C@H]1CC[C@H]2[C@@H]3CC=C4C[C@@H](OC(=O)CCC(=O)O)CC[C@]4(C)[C@H]3CC[C@]12C | 1.02 ± 0.021 | 1.01 ± 0.018 | 0.975 ± 0.033 | 0.97 ± 0.03 | 1.1 ± 0.028
C[C@H](CCC(=O)O)[C@H]1CC[C@H]2[C@@H]3CC[C@@H]4C[C@H](O)CC[C@]4(C)[C@H]3C[C@H](O)[C@]12C | 0.982 ± 0.025 | 1.04 ± 0.11 | 1 ± 0.024 | 1.03 ± 0.13 | 1.01 ± 0.053
CN(C)[C@@H]1C(O)=C(C(N)=O)C(=O)[C@@]2(O)C(O)=C3C(=O)c4c(O)cccc4[C@@](C)(O)[C@H]3[C@H](O)[C@@H]12 | 1.02 ± 0.17 | 1.07 ± 0.071 | 1.01 ± 0.021 | 0.901 ± 0.18 | 1 ± 0.071
CN1CC(=O)N2[C@H](c3ccc4c(c3)OCO4)c3[nH]c4ccccc4c3C[C@@H]2C1=O | 0.995 ± 0.079 | 1.08 ± 0.028 | 0.995 ± 0.021 | 0.973 ± 0.081 | 0.941 ± 0.098
C#C[C@]1(O)CC[C@H]2[C@@H]3CCC4=CCCC[C@@H]4[C@H]3CC[C@@]21C | 1 ± 0.094 | 1.04 ± 0.021 | 0.97 ± 0.0085 | 1.02 ± 0.033 | 0.905 ± 0.042
CC(C(=O)O)c1ccc(N2Cc3ccccc3C2=O)cc1 (stereo not given) | 0.986 ± 0.035 | 1.06 ± 0.035 | 0.992 ± 0.054 | 0.99 ± 0.14 | 1.05 ± 0.064
C[C@H]1COc2c(N3CCN(C)CC3)c(F)cc3c(=O)c(C(=O)O)cn1c23 | 0.891 ± 0.025 | 0.966 ± 0.04 | 0.984 ± 0.023 | 0.996 ± 0.049 | 1.04 ± 0.093
